Assay results as given in PubChem BioAssay (Tox21).
Unmarked numbers belong to inactive results. Active and inactive are the calls of the source. Calls come from the whole dose curve.

assay: qHTS assay to identify small molecule agonists of the sonic hedgehog signaling (Shh) pathway (AID 1259368); details: NIH/3T3 Gli1-Luc reporter, luciferase, 24 h, stronger effect = higher value; series mostly up to 92.4 µM;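 note: NIH/3T3-derived 3T3Gli1-Luc cells carrying a stable Gli1-driven firefly luciferase reporter; nearly all actives have a fitted effect of over 15% in size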
Text: National Center for Advancing Translational Sciences [NCATS]
NIH Chemical Genomics Center [NCGC]
U.S. Environmental Protection Agency [EPA]
National Institutes of Environmental Health Sciences [NIEHS]
National Toxicology Program [NTP]
The sonic hedgehog (Shh) pathway is essential for normal embryonic development. Dysregulation of the Shh pathway can cause severe developmental defects in organs. Therefore chemicals that interfere with the pathway are potential developmental toxicants. A cell line designated 3T3Gli1-Luc (DMB/OARSA/CFSAN/FDA, Laurel, MD), a NIH/3T3 derived clone containing stably integrated Gli1-Luc reporter is used to detect chemical interference of the Shh pathway, by changes in the expression of the firefly Luc gene under the control of the Gli1 transcriptional response element. This cell line was used to screen Tox21 libraries for identifying and prioritizing the potential developmental toxicants that interfere Shh pathway.
3T3 Gli1-Luc cells were dispensed at 2,000 per well in 5uL of culture medium into white solid bottom 1536-well plates (Greiner Bio-One, Monroe, NC) using a Multidrop Combi (Thermo Scientific, Waltham, MA) dispenser. The assay plates were incubated at 37 C and 5% CO2 for 4hr, and then 23nL of compounds dissolved in DMSO and positive control were transferred using a Pintool station (Wako, San Diego, CA). The assay plates were incubated at 37C and 5% CO2 for 24hr. For luciferase read, 4uL of Amplite Luciferase reporter gene assay reagent (AAT Bioquest, Inc. Sunnyvale, CA) was added to each well of the assay plates using Flying Reagent Dispenser (FRD, Aurora Discovery, San Diego, CA) and incubated at room temperature for 30min. The luminescence signal was measured using a ViewLux plate reader (Perkin Elmer, Shelton, CT).
% is set by controls: 0 for no effect and ±100 for the full control effect.

Row | SMILES | outcome | activity change
1 | CCCC(=O)C(CC)Sc1ccoc1C (stereo not given) | inactive | 
2 | CCOC(=O)COc1ccc2c(C)c(CCN(CC)CC)c(=O)oc2c1Cl | inactive | 
3 | CCCCC(CC)CCC(CC(C)C)OS(=O)(=O)O (stereo not given) | inactive | 
4 | C=CCN1CCc2nc(N)sc2CC1 | inactive | 
5 | C=CCCCCCCCCOC(C)=O | inactive | 
6 | CC(=O)c1ccc(O)c(C(N)=O)c1 | inactive | 
7 | O=C(O)Cc1ccccc1Oc1ccc(Cl)cc1Cl | inactive | 
8 | C[C@@H]1NC(=O)[C@@H](N)CNC(=O)[C@H](C2CCNC(N)=N2)NC(=O)/C(=C/NC(N)=O)NC(=O)[C@H](CNC(=O)C[C@@H](N)CCCN)NC1=O (stereo not given in full) |  | 0.0291% [at 0.349 µM]
9 | O=C1CCCc2c(O)cccc21 | inactive | 
10 | CC(C)(O)c1ccc(C(C)(C)O)cc1 | inactive | 
11 | O=S(=O)(O)c1ccc(Cl)cc1 | inactive | 
12 | Cc1ccccc1C#N | inactive | 
13 | CCCCS | inactive | 
14 | CC(=O)OC1CCC(C(C)(C)C)CC1 (stereo not given) | inactive | 
15 | CC(C)(C)OC(=O)c1ccccc1C(=O)O | inactive | 
16 | CC(=O)Nc1ccc(OCCOCCOc2ccc(NC(C)=O)cc2)cc1 | inactive | 
17 | COc1cc(S(N)(=O)=O)cc(C(=O)O)c1OC | inactive | 
18 | CCCCCCCOC(C)=O | inactive | 
19 | Nc1ccc(C(=O)NCC(=O)O)cc1 | inactive | 
20 | Cc1ccc(O)c([N+](=O)[O-])c1 | inactive | 

Row | SMILES | outcome | activity change
21 | O=CN1CCCCC1 | inactive | 
22 | CCOc1ccccc1OCCN[C@H](C)Cc1ccc(OC)c(S(N)(=O)=O)c1 | inactive | 
23 | O=C(OOC(=O)c1ccccc1)c1ccccc1 | inactive | 
24 | CCCC(C)C(O)CC (stereo not given) | inactive | 
25 | CC(=O)/C=C/C=C1/C2CCC(C2)C1(C)C (stereo not given) | inactive | 
26 | CCc1ccc(CC)cc1 | inactive | 
27 | c1coc(Cn2cccc2)c1 | inactive | 
28 | Cc1ccc(NC(N)=O)cc1 | inactive | 
29 | CC(=O)O[C@@H]1CC2C3CCc4cc(OC(=O)c5ccccc5)ccc4C3CCC2(C)[C@H]1OC(C)=O (stereo not given in full) | inactive | 
30 | CCCCCCCCOCCC#N | inactive | 
31 | N#CC1(N)CCCCC1 | inactive | 
32 | CNC(C)=O | inactive | 
33 | CCOC(=O)CC | inactive | 
34 | COC(=O)C(c1ccccc1Cl)N1CCc2sccc2C1 (stereo not given) | inactive | 
35 | CCCCCCCCCCCBr | inactive | 
36 | CCCCC(O)/C=C(C)/C=C/C=C/C(=O)N1CCCC1=O (stereo not given) | inactive | 
37 | CC(CN1CC(=O)NC(=O)C1)N1CC(=O)NC(=O)C1 (stereo not given) | inactive | 
38 | CCCCCCCCCCCCCCCCN(C)C |  | -0.702% [at 8.39 µM]
39 | COC(C)(C)CC(C)=O | inactive | 
40 | CC(C)(C)c1ccc(C(=O)CCCCl)cc1 | inactive | 
